Rango complex inh: inhibitors of Rango-importin beta complex formation. 340,000 compounds, 0.031% hits. Rango CFP/YFP FRET sensor + importin beta, 45 min. Potency, µM (highest dose often 92.2 µM), inactives show at the highest dose inhibition of complex formation. AID 540263. Q14974; calls by dose curve;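 also: 0% = DMSO wells and 100% = buffer wells lacking importin beta; nearly all actives have a fitted effect of over 15% in size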
Target sequence (Q14974 whole entry, looked up): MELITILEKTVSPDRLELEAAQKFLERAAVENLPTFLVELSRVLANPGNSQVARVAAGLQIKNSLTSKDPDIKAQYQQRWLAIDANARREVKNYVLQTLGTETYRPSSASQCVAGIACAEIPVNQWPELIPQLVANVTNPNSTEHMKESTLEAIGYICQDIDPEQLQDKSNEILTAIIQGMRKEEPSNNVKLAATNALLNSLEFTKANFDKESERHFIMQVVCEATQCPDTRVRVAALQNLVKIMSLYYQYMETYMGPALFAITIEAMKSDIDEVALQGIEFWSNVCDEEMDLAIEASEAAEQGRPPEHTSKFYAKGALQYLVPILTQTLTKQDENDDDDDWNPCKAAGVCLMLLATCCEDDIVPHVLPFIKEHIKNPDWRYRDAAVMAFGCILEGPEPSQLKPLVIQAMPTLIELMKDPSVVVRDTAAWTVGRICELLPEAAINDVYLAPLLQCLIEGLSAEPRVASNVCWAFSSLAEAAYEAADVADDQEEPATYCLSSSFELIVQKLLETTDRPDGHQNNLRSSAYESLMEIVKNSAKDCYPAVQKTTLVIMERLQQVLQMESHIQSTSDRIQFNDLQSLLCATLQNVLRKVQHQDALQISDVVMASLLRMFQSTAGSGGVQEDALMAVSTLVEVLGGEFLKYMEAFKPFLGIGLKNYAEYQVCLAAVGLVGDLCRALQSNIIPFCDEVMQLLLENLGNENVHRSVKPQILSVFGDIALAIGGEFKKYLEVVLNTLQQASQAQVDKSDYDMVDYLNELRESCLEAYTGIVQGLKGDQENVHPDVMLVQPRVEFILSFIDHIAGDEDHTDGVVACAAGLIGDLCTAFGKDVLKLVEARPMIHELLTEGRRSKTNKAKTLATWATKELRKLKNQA
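FRET biosensor (snurportin 1 IBB flanked by EYFP and cerulean), 50 nM, with compound 5 min, then 0.125 microM importin beta in PBS, 1 mM DTT, 0.02% Tween-20, 0.1% BSA. CFP/YFP ratio read after 45 min at room temperature; pre-read flags interference.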
Nrf2 inh: Nrf2 pathway inhibition. A549 ARE-Fluc reporter, luciferase luminescence, 18-24 h. Potency, µM (doses to about 46 µM), without a hit: at the highest dose activity change, negative = inhibition, actives largely listed as inhibitors. 360,000 compounds, 2.1% hits. AID 504444; also: % is scaled to controls: 0 for no effect and ±100 for the full control effect; nearly all actives have a fitted effect of over 60% in size
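A549 ARE_Fluc cells, 5000/well, 5% FBS OPTI-MEM; compounds in dose-response, 18-24 h at 37 °C/5% CO2; CellTiter-Fluor viability read (Ex 405/Em 525), then BugLite luciferase luminescence = Nrf2 activity.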
Rango dissoc inh: inhibitors of RanGTP-induced Rango-importin beta complex dissociation; 340,000 compounds, 0.071% hits; Biochemical FRET Rango-importin beta, RanGTP-induced dissociation; Potency, µM (top dose mostly 46.1 µM), without a hit: top-dose activity change, negative = inhibition; O95149+P62826; calls by dose curve; also: % of control where 0% means no effect; nearly all actives have a fitted effect of over 45% in size
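Rango/importin beta premix (0.1/0.25 uM final), PBS + 1 mM DTT + 0.02% Tween-20 + 0.1% BSA; cpd 5 min RT; FRET pre-read; + RanGTP-RCC1 (0.6 uM Ran, 2 mM GTP, 0.2 uM RCC1); 45 min RT; FRET post-read, ex 430, em 486/530 nm.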
A549 viability: A549 cytotoxicity, counter-screen for Nrf2 inhibitors | A549 ARE-Fluc cells, CellTiter-Fluor viability, 18-24 h | Potency, µM (highest dose often 46 µM), for the others: top-dose activity change, negative = cytotoxicity, usual class: inhibitors | 390,000 compounds, 0.16% hits; also: % is scaled to controls: 0 for no effect and ±100 for the full control effect
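A549 ARE_Fluc cells in 5% FBS OPTI-MEM were exposed to compounds in concentration-response for 18-24 h at 37 deg C. Viability was read by CellTiter-Fluor fluorescence (Ex 405/Em 525) after 30 min, before the luciferase read.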
Nrf2 ARE act: activators of Nrf2 (ARE) signaling; AID 624171; Potency, µM (doses to about 46.1 µM), for inactives: at the top dose activation, actives largely listed as activators; AREc32 ARE-luciferase reporter (MCF7-derived line), luminescence, 24 h; 410,000 compounds, 0.31% hits; also: % of control where 0% means no effect; nearly all actives have a fitted effect of over 65% in size
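For detection, Steady-Glo was added and plates sat 30 min at RT; before that, AREc32_Fluc cells grown overnight in OPTI-MEM/5% FBS had been treated with 23 nL compound for 24 hr at 37 deg C.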
Active calls of the source: *; [ ] = remark or other dose. Hits are enriched below; roughly 2.3% of the tested compounds scored in any of these assays. Unless noted, calls follow the shape of the dose curve; as a rule, active = well fitted curve in the direction sought with a large enough effect; inconclusive = small, poorly fitted or top-dose-only effect, or another doubt; inactive = no such curve, though single readings can be large; an effect the other way counts as inactive or inconclusive. Potency is read from the fitted curve at half-maximal effect.

Oc1ccc(CN2CCc3ccccc3C2)c2cccnc12 was read as Rango complex inh 0%, Nrf2 inh 5.8µM*, Rango dissoc inh 15% and Nrf2 ARE act 3%.
For O=C(COC(=O)c1cnccn1)Nc1cc(S(=O)(=O)N2CCOCC2)ccc1Cl the results were Rango complex inh 2%, Nrf2 inh -14%, Rango dissoc inh 1%, A549 viability 0% and Nrf2 ARE act 0%.
For Cc1cc2c(s1)c1cnn(Cc3cc(F)cc(F)c3)c(=O)c1n2C the results were Nrf2 inh 15% and A549 viability -2%.
CCc1ccc(NC(=O)C2CCN(S(=O)(=O)c3ccc4c(c3)N(C(C)=O)CCO4)CC2)cc1 was read as Rango complex inh 0%, Nrf2 inh 23µM*, Rango dissoc inh 31%, A549 viability 1% and Nrf2 ARE act 3%.
Screening C=CC(=O)Nc1ccc(N(C)c2ccnc(Nc3ccc(N4CCN(C)CC4)cc3)n2)cc1 returned Rango complex inh 0%, Nrf2 inh 15%, Rango dissoc inh -9%, A549 viability 7.3µM* and Nrf2 ARE act 5%.
Screening COc1ccc(NC(=O)Cc2csc(COc3cccc(C)c3)n2)cc1OC returned Nrf2 inh 23µM*, A549 viability 2% and Nrf2 ARE act 0%.
`COc1ccccc1NC(=O)CSc1nc2n[nH]c(C)c2c(=N)n1-c1ccccc1Cl` gave Rango complex inh -3%, Nrf2 inh 13µM*, Rango dissoc inh -10%, A549 viability -10% and Nrf2 ARE act 1%.
For COC(=O)CN1C(=O)CSc2ccc(S(=O)(=O)Nc3ccc(Cl)cc3C)cc21 the results were Nrf2 inh -26%, A549 viability -1% and Nrf2 ARE act 0%.
Screening COc1cccc(CC(=O)Nc2c(C(=O)N3CCN(c4ccccc4F)CC3)oc3ccccc23)c1 returned Nrf2 inh -7%, A549 viability 3% and Nrf2 ARE act -1%.
Screening COc1ccc(-c2nnc(SCC(=O)N(C)Cc3ccccc3)o2)cc1OC returned Nrf2 inh 23µM*, A549 viability -13% and Nrf2 ARE act 0%.
Screening COc1ccc(C(NCC(=O)NC(C)c2ccc(Cl)cc2)c2ccccc2)cc1 (centres undefined) returned Rango complex inh 1%, Nrf2 inh 15µM*, Rango dissoc inh -3%, A549 viability inconclusive and Nrf2 ARE act 4%.
Screening NC(=O)COC(=O)CCCSc1nc2ccccc2s1 returned Rango complex inh -13%, Nrf2 inh inconclusive, Rango dissoc inh -10%, A549 viability 8% and Nrf2 ARE act -2%.
`CC1(C)COC(/C=C/c2cccc([N+](=O)[O-])c2)=N1` gave Rango complex inh -2%, Nrf2 inh inconclusive, Rango dissoc inh 11%, A549 viability inconclusive and Nrf2 ARE act 13µM*.
`NC(=O)C(C(=O)/C=C/c1ccc(Cl)cc1)=C1SCCS1` gave Rango complex inh -3%, Nrf2 inh inconclusive, Rango dissoc inh 11%, A549 viability inconclusive and Nrf2 ARE act 7.9µM*.
For Cc1ccc2oc(C(=O)N(C)CCC(O)c3ccccc3)c(C)c2c1 (centres undefined) the results were Rango complex inh 0%, Nrf2 inh 30%, Rango dissoc inh 2%, A549 viability -12% and Nrf2 ARE act 4%.
Screening COc1ccc2cc(/C=C/C(=O)N3CCN(CC(=O)N4CCCCCC4)CC3)ccc2c1 returned Rango complex inh 4%, Nrf2 inh 21µM*, Rango dissoc inh 3%, A549 viability -15% and Nrf2 ARE act 5%.
COc1ccccc1N1CCN(C(=O)C2c3ccccc3Oc3ccccc32)CC1 was read as Rango complex inh 3%, Nrf2 inh 11%, Rango dissoc inh 14%, A549 viability inconclusive and Nrf2 ARE act -1%.
For Cc1cc2nc(-c3cccc(Br)c3)c(Cc3ccccc3)n2c(C)c1Br the results were Nrf2 ARE act 11µM*.
COc1ccccc1CNc1ncnc2cc(Cl)ccc12 was read as Rango complex inh -1%, Nrf2 inh inconclusive, Rango dissoc inh 3%, A549 viability -8% and Nrf2 ARE act 12%.
Screening CCOc1ccc(NS(=O)(=O)c2ccc(C(=O)N3CCCCCC3)cc2)cc1 returned Rango complex inh -1%, Nrf2 inh 23µM*, Rango dissoc inh 1%, A549 viability -16% and Nrf2 ARE act 2%.
Cc1ccc(OC(=O)CSc2nnc(-c3ccc4c(c3)OCO4)o2)c(C)c1 was read as Nrf2 inh 20%, A549 viability -3% and Nrf2 ARE act -1%.
COc1ccc(-c2noc(CCC(=O)O)n2)cc1 was read as Rango complex inh -4%, Nrf2 inh -17%, Rango dissoc inh -7%, A549 viability -1% and Nrf2 ARE act -1%.
For Cc1cc(C)cc(N(C(=O)c2cc3ccccc3oc2=O)C2C=CS(=O)(=O)C2)c1 (centres undefined) the results were Rango complex inh -5%, Nrf2 inh -5%, Rango dissoc inh 0%, A549 viability 4% and Nrf2 ARE act 14µM*.
Screening Cc1cccc(N2CCN(S(=O)(=O)c3ccc4c(c3)NC(=O)C(C)S4)CC2)c1C (centres undefined) returned Rango complex inh -1%, Nrf2 inh -28%, Rango dissoc inh 11%, A549 viability -6% and Nrf2 ARE act -1%.
`O=C(CCCN1C(=O)/C(=C/c2ccc3c(c2)OCO3)SC1=S)Nc1cccc(C(=O)O)c1` gave Rango complex inh inconclusive, Nrf2 inh 10µM*, Rango dissoc inh -24%, A549 viability 6% and Nrf2 ARE act 0%.
For CCC(CC)C(=O)Nc1nnc(S(=O)(=O)N(C)c2cc(C)cc(C)c2)s1 the results were Nrf2 inh 21µM*, A549 viability -6% and Nrf2 ARE act 2%.
`N#C/C(=N\Nc1ccc(Cl)cc1)C(=O)c1ccsc1` gave Rango complex inh -1%, Nrf2 inh 16µM*, Rango dissoc inh -2%, A549 viability inconclusive and Nrf2 ARE act 6%.
`Cc1cc2c(s1)c1cnn(Cc3cc(C(F)(F)F)cc(Cl)c3F)c(=O)c1n2C` gave Nrf2 inh -5% and A549 viability 0%.
`COc1ccccc1NS(=O)(=O)c1ccc(Cl)c(NC(=O)c2sc3cc(Cl)ccc3c2Cl)c1` gave Rango complex inh 0%, Nrf2 inh 4%, Rango dissoc inh -16%, A549 viability 7% and Nrf2 ARE act 0%.
`CCn1nc(C)c(NC(=O)/C=C/c2cnn(C)c2C)c1C` gave Rango complex inh 8%, Nrf2 inh -18%, Rango dissoc inh 7%, A549 viability -18% and Nrf2 ARE act 0%.
Screening O=C(Nc1c(-c2ccc(Cl)cc2)[nH][nH]c1=O)c1ccccc1Cl returned Nrf2 ARE act -1%.

Source: PubChem
